In PubChem BioAssay (NCATS):
Records with an inconclusive call do not appear. Activity calls are given as the source filed them. Calls come from the whole dose curve; as a rule, active = well fitted cell-killing curve with a large enough effect; inconclusive = small, poorly fitted or top-dose-only effect, or effect the other way; inactive = flat fitted curve, though single readings scatter.

Columns and labels:
Test in all cases: Primary qHTS to identify gynecologic anti-cancer compounds using libraries of approved drugs and bioactive compounds (AID 1345084); note: nearly all actives have a fitted effect of over 55% in size
[1] = system: C33A; details: Gynecologic cancer cell panel viability, ATPlite luminescence, 48 h; series mostly up to 57.5 µM
Outline: (§1)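 Luminescence from the ATPlite ATP-monitoring reagent indicates viable cell number; lower signal means cytotoxicity. Cells received compound 16 h after seeding and were exposed for 48 h across five concentrations.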

[2] = system: CAOV3; details: Gynecologic cancer cell panel viability, ATPlite luminescence, 48 h; series mostly up to 57.5 µM
Outline: as §1

[3] = system: CASKI; details: Gynecologic cancer cell panel viability, ATPlite luminescence, 48 h; series mostly up to 57.5 µM
Outline: as §1

[4] = system: Es-2; details: Gynecologic cancer cell panel viability, ATPlite luminescence, 48 h; series mostly up to 57.5 µM
Outline: as §1

[5] = system: HeLa; details: Gynecologic cancer cell panel viability, ATPlite luminescence, 48 h; series mostly up to 57.5 µM
Outline: as §1

[6] = system: Hek293T; details: Gynecologic cancer cell panel viability, ATPlite luminescence, 48 h, control line for the selectivity index; series mostly up to 57.5 µM
Outline: as §1

[7] = system: JEG-3; details: Gynecologic cancer cell panel viability, ATPlite luminescence, 48 h; series mostly up to 57.5 µM
Outline: as §1

[8] = system: OV90; details: Gynecologic cancer cell panel viability, ATPlite luminescence, 48 h; series mostly up to 57.5 µM
Outline: as §1

[9] = system: PA-1; details: Gynecologic cancer cell panel viability, ATPlite luminescence, 48 h; series mostly up to 57.5 µM
Outline: as §1

[10] = system: SKOV3; details: Gynecologic cancer cell panel viability, ATPlite luminescence, 48 h; series mostly up to 57.5 µM
Outline: as §1

[11] = system: Tov-21-G; details: Gynecologic cancer cell panel viability, ATPlite luminescence, 48 h; series mostly up to 57.5 µM
Outline: as §1

[12] = system: Tov112D; details: Gynecologic cancer cell panel viability, ATPlite luminescence, 48 h; series mostly up to 57.5 µM
Outline: as §1
% is set by controls: 0 for no effect and ±100 for the full control effect.

C=C(CO)C12OC1C1(C)C(=CC2=O)C(O)C(O)CC1C (stereo not drawn)
inactive: Potency [1] | Potency [2] | Potency [3] | Potency [4] | Potency [5] | Potency [6] | Potency [7] | Potency [8] | Potency [9] | Potency [10] | Potency [11] | Potency [12]

O=C(Nc1ccc(-c2ccncc2)cc1)N[C@H](CO)c1ccccc1
inactive: Potency [1] | Potency [2] | Potency [3] | Potency [4] | Potency [5] | Potency [6] | Potency [7] | Potency [8] | Potency [9] | Potency [10] | Potency [11] | Potency [12]

C[C@@H]1O[C@@H](O[C@H]2[C@H](O)[C@@H](O[C@@H]3O[C@H](CO)[C@@H](O)[C@H](O[C@@H]4O[C@H](CO)[C@@H](O)[C@H](O)[C@H]4O)[C@H]3O)[C@H](O[C@H]3CC[C@@]4(C)C(=CC[C@@H]5C4CC[C@@]4(C)C5C[C@@H]5OC6(CC[C@@](C)(CO[C@@H]7O[C@H](CO)[C@@H](O)[C@H](O)[C@H]7O)O6)[C@@H](C)[C@@H]54)C3)O[C@@H]2CO)[C@H](O)[C@H](O)[C@H]1O (stereo partly drawn)
inactive: activity change, negative = cytotoxicity [1] 0.269% [at 6.55 µM] | activity change, negative = cytotoxicity [2] -0.0617% [at 6.55 µM] | activity change, negative = cytotoxicity [3] -1.1% [at 6.55 µM] | activity change, negative = cytotoxicity [4] -0.893% [at 6.55 µM] | activity change, negative = cytotoxicity [5] -3.62% [at 6.55 µM] | activity change, negative = cytotoxicity [6] 9.02% [at 6.55 µM] | activity change, negative = cytotoxicity [7] -5.56% [at 6.55 µM] | activity change, negative = cytotoxicity [8] 1.28% [at 6.55 µM] | activity change, negative = cytotoxicity [9] -4.89% [at 6.55 µM] | activity change, negative = cytotoxicity [10] 5.85% [at 6.55 µM] | activity change, negative = cytotoxicity [11] -2.15% [at 6.55 µM] | activity change, negative = cytotoxicity [12] -2.67% [at 6.55 µM]

CC(=O)N[C@H]1[C@H](O[C@H]2CC[C@@]3(C)C(CC[C@]4(C)C3CC=C3[C@@H]5CC(C)(C)CC[C@]5(C(=O)OC5OCC(O)C(O)C5O)CC[C@]34C)C2(C)C)O[C@H](COC2OC(C)C(O)C(OC3OC(C)C(O)C(O)C3O)C2O)[C@@H](O)[C@@H]1O (stereo partly drawn)
inactive: activity change, negative = cytotoxicity [1] -0.0854% [at 11.6 µM] | activity change, negative = cytotoxicity [2] 0.431% [at 11.6 µM] | activity change, negative = cytotoxicity [3] 5.69% [at 11.6 µM] | activity change, negative = cytotoxicity [4] 4.54% [at 11.6 µM] | activity change, negative = cytotoxicity [5] 1.75% [at 11.6 µM] | activity change, negative = cytotoxicity [6] 4.04% [at 11.6 µM] | activity change, negative = cytotoxicity [7] 1.81% [at 11.6 µM] | activity change, negative = cytotoxicity [8] 3.41% [at 11.6 µM] | activity change, negative = cytotoxicity [9] 5.97% [at 11.6 µM] | activity change, negative = cytotoxicity [10] 2.42% [at 11.6 µM] | activity change, negative = cytotoxicity [11] 2.63% [at 11.6 µM] | activity change, negative = cytotoxicity [12] 7.32% [at 11.6 µM]

O=C(CO)[C@@H](O)[C@H](O[C@@H]1O[C@H](CO)[C@H](O)[C@H](O)[C@H]1O)[C@H](O)CO
inactive: Potency [1] | Potency [2] | Potency [3] | Potency [4] | Potency [5] | Potency [6] | Potency [7] | Potency [8] | Potency [9] | Potency [10] | Potency [11] | Potency [12]

C=C(F)c1sc(CNCCCNc2cc(=O)c3ccccc3[nH]2)c(C)c1Br
inactive: Potency [1] | Potency [2] | Potency [3] | Potency [4] | Potency [5] | Potency [6] | Potency [7] | Potency [8] | Potency [9] | Potency [10] | Potency [11] | Potency [12]

CCCOC(c1cc2nccc(C(=O)O)c2[nH]1)c1ccccc1Cl (stereo not drawn)
inactive: Potency [1] | Potency [2] | Potency [3] | Potency [4] | Potency [5] | Potency [6] | Potency [7] | Potency [8] | Potency [9] | Potency [10] | Potency [11] | Potency [12]

COC(=O)CCC(=O)OC[C@]1(C)CCC[C@@]2(C)C3CC[C@]4(C)C=CC3(CCC12)C4 (stereo partly drawn)
inactive: Potency [1] | Potency [2] | Potency [3] | Potency [4] | Potency [5] | Potency [6] | Potency [7] | Potency [8] | Potency [9] | Potency [10] | Potency [11] | Potency [12]

COC(=O)C1=CO[C@@H](O[C@@H]2O[C@H](CO)[C@@H](O)[C@H](O)[C@H]2O)[C@H]2[C@@H]1CC(OC)O[C@@H]2C (stereo partly drawn)
inactive: Potency [1] | Potency [2] | Potency [3] | Potency [4] | Potency [5] | Potency [6] | Potency [7] | Potency [8] | Potency [9] | Potency [10] | Potency [11] | Potency [12]

COc1ccc(/C=C/C(=O)O[C@@H]2[C@@H](O)[C@@H](O)[C@H](O[C@@H]3C=C(CO)[C@H]4[C@H](O[C@@H]5O[C@H](CO)[C@@H](O)[C@H](O)[C@H]5O)OC=C[C@H]43)O[C@H]2C)cc1O
inactive: Potency [1] | Potency [2] | Potency [3] | Potency [4] | Potency [5] | Potency [6] | Potency [7] | Potency [8] | Potency [9] | Potency [10] | Potency [11] | Potency [12]

CCOCc1nc2c(N)nc3ccccc3c2n1CC(C)(C)O
inactive: Potency [1] | Potency [2] | Potency [3] | Potency [4] | Potency [5] | Potency [6] | Potency [7] | Potency [8] | Potency [9] | Potency [10] | Potency [11] | Potency [12]

O=C(COc1cccc2c(=O)[nH]ccc12)c1ccccc1
inactive: Potency [1] | Potency [2] | Potency [3] | Potency [4] | Potency [5] | Potency [6] | Potency [7] | Potency [8] | Potency [9] | Potency [10] | Potency [11] | Potency [12]

C=CC(C)(CC/C=C(\C)C(=O)OC)OC1OC(COC(=O)CC(C)(O)CC(=O)O)C(OC2OC(CO)C(O)C(O)C2O)C(O)C1O (stereo not drawn)
inactive: Potency [1] | Potency [2] | Potency [3] | Potency [4] | Potency [5] | Potency [6] | Potency [7] | Potency [8] | Potency [9] | Potency [10] | Potency [11] | Potency [12]

CC1(C)CC[C@]2(C(=O)O[C@@H]3O[C@H](CO[C@@H]4O[C@H](CO)[C@@H](O)[C@H](O)[C@H]4O[C@@H]4O[C@H](CO)[C@H](O)[C@H](O)[C@H]4O)[C@@H](O)[C@H](O[C@@H]4O[C@H](CO)[C@@H](O)[C@H](O)[C@H]4O)[C@H]3O)CC[C@]3(C)C(=CCC4[C@@]5(C)CC[C@H](O[C@@H]6OC[C@@H](O)[C@H](O)[C@H]6O)[C@@](C)(C(=O)O)C5CC[C@]43C)[C@@H]2C1 (stereo partly drawn)
inactive: activity change, negative = cytotoxicity [1] -13.6% [at 6.55 µM] | activity change, negative = cytotoxicity [2] 6.72% [at 6.55 µM] | activity change, negative = cytotoxicity [3] -6.95% [at 6.55 µM] | activity change, negative = cytotoxicity [4] 3.44% [at 6.55 µM] | activity change, negative = cytotoxicity [5] 0.826% [at 6.55 µM] | activity change, negative = cytotoxicity [6] 8.22% [at 6.55 µM] | activity change, negative = cytotoxicity [7] -2.73% [at 6.55 µM] | activity change, negative = cytotoxicity [8] 3.06% [at 6.55 µM] | activity change, negative = cytotoxicity [9] -1.12% [at 6.55 µM] | activity change, negative = cytotoxicity [10] 19.9% [at 6.55 µM] | activity change, negative = cytotoxicity [11] 4.04% [at 6.55 µM] | activity change, negative = cytotoxicity [12] 5.73% [at 6.55 µM]
